# The full list was thinned out, with hits kept by preference.
# ST2 inh: blocks human ST2 binding to IL-33; Q01638; AlphaLISA ST2-Fc/biotin-IL-33 interaction, 1 h; inhibition, % for hits at 17 µM; actives 2.3% (n = 78,000); AID 1259354; in the data active = inhibition above about 30%
# Target sequence (Q01638 whole entry, looked up): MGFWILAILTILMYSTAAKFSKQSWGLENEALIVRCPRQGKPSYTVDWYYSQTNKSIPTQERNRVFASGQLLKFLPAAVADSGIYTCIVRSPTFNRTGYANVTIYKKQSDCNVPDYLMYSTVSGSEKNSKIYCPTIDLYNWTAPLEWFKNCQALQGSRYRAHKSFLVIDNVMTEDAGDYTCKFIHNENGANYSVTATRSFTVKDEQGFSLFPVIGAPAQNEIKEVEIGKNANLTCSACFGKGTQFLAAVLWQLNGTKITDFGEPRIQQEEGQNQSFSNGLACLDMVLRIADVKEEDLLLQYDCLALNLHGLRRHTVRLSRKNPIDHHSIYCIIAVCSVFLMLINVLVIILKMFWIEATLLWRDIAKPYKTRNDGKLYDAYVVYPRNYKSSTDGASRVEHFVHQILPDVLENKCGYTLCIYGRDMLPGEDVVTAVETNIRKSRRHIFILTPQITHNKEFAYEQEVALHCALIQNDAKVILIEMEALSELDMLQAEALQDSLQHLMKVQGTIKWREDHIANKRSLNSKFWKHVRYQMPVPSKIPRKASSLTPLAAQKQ
# The depositor's hits bear a star; i = inactive; ! = not confirmed by another sample.
SMILES,ST2 inh
CSc1ccc(-c2nc(CSCC(=O)NC3CCC(C)CC3)c(C)o2)cc1 (stereo not drawn),i
CC(=O)Nc1ccc(S(=O)(=O)Nc2ccc(F)cc2)cc1,i
CC(Oc1ccc(Cl)cc1Cl)C(=O)Nc1cccc([N+](=O)[O-])c1 (stereo not drawn),30%*
Cn1c(=O)c2c(nc(SCC(=O)Nc3ccc4c(c3)OCO4)n2Cc2ccccc2)n(C)c1=O,i
O=C(O)c1[nH]ncc1CN1CCCC(C(=O)c2ccc(C(F)(F)F)cc2)C1 (stereo not drawn),i
C[C@H]1[C@@H]2[C@@H](O)C([C@H](C)C(=O)N(C)CCC#N)CC[C@@]2(C)CC[C@@H]1NC(=O)c1cncnc1 (stereo partly drawn),i
C=CCN(C/C=C/c1ccccc1)C(=O)c1c(C)cc(C)[nH]c1=O,i
O=C1NC(=O)c2c(NC(=O)c3c(F)cccc3F)cccc21,i
COCCNC(=O)CSc1nc(-c2cccc(Cl)c2)nc2cc(=O)[nH]n12,i
Cc1ncc2c(c1CNC(=O)/C=C/c1cccs1)CCN(C(=O)c1ccc(-n3cccn3)cc1)C2,i
COCCCNc1nc(-c2ccccc2F)nc2ccccc12,i
Cc1cc(C)n2ncc(C(=O)N3CCNCC3C(=O)N3CCOCC3)c2n1 (stereo not drawn),i
COc1cccc(CC2CN(C(=O)c3cc(C)n4nc(C)cc4n3)CCO2)c1 (stereo not drawn),i
COc1ccc(OC)c(C2NC(C(=O)O)C3C(=O)N(c4ccccc4)C(=O)C23)c1 (stereo not drawn),i
COc1ccccc1N1C(=N)S/C(=C/c2ccc(Br)c([N+](=O)[O-])c2)C1=O,i
C[C@@]12CC[C@@H](C[C@@H]1N)C2,41%*
CCc1ccccc1NS(=O)(=O)c1ccc(NC(C)=O)cc1,i
Cc1ccc(NC(=O)c2cccc(F)c2)cc1[N+](=O)[O-],i
N#Cc1nc(COc2ccccc2)oc1NCc1ccc(F)cc1,34%*
O=C(O)c1[nH]c2ccccc2c1CC(=O)N1CCC(Cc2ccccc2)CC1,i
Cc1cc(CNC(=O)c2cnn(-c3nccc(-c4cc(C)sc4C)n3)c2C)on1,30%*
CC/C=C(\C)CN1CCC(CNC(=O)c2cccn(C)c2=O)C1 (stereo not drawn),i
Cc1ccc(C(=O)N2CCCN(C(=O)c3ccc(C)cc3)CC2)cc1,i
CCc1nnc(CN2CCCN(CC3CC3)C(C(C)C)C2)o1 (stereo not drawn),i
CCC(C)NC(=O)c1cc2cc3ccc(Cl)cc3nc2o1 (stereo not drawn),31%*!
SMILES,ST2 inh
CCOc1ccc2c(c1)C(=O)c1cc(OCC)ccc1-2,46%*
CCCCN(CC)C(=O)c1cc(OC)c(OC)cc1[N+](=O)[O-],i
O=S1(=O)N=C(c2ccc(Br)cc2)Nc2ccccc21,i
COc1ccc(NC(=O)O[C@@H]2CO[C@H]3[C@@H]2OC[C@@H]3NC(=O)Nc2cccc(C#N)c2)cc1,66%*
COc1ccc(-c2cc(C[C@H]3CNCC[C@H]3CC(=O)N3CCN(C(C)=O)CC3)no2)cc1,i
Clc1ccc(SCCOCCN2CCCC2)cc1,i
O=[N+]([O-])c1cc(C(F)(F)F)ccc1N1CCc2ccccc21,68%*
CCN(CC)c1ccc(C(Nc2ccccn2)c2ccc3cccnc3c2O)cc1 (stereo not drawn),36%*
COc1ccc(N=Cc2c(Nc3ccccc3)nc3c(C)cccn3c2=O)cc1,i
Cc1cc(NC(=O)c2cc(-c3ccc4c(c3)OCO4)on2)no1,i
CCSc1nnc(NC(=O)c2ccc(C)c(S(=O)(=O)N3CCCC3)c2)s1,i
COc1ccc(NC(=O)CC2CCCCC2)c(OC)c1,i
O=[N+]([O-])c1cc(CN2CCOCC2)c(O)c2ncccc12,i
O=[N+]([O-])c1cc(C(F)(F)F)ccc1N1CCN(c2ccc([N+](=O)[O-])c3cccnc23)CC1,45%*
O=[N+]([O-])c1ccc(NC2OC(CO)C(O)C2O)cc1 (stereo not drawn),i
Cc1ccc(-c2[nH]nc3c2C(c2ccccc2F)C(C#N)=C(N)O3)cc1 (stereo not drawn),i
Cc1cccc(N=C2NC(=O)c3cccc([N+](=O)[O-])c32)c1,i
CC1CCCCN1S(=O)(=O)c1cccc2nsnc12 (stereo not drawn),i
COc1ccc2oc(=Nc3ccccc3F)c(C(=O)NC(C)=O)cc2c1,i
Cc1nc2cc(Cl)ccc2n1Cc1ccccc1,i
O=C1S/C(=C\c2ccc(Cl)cc2Cl)C(=O)N1CN1CCOCC1,i
Nc1nc2ccccc2nc1N,i
Clc1nc(N2CCCCC2)nc(N2CCOCC2)n1,i
CC(=O)N1CCn2c3c(c4cc(C)ccc42)CCCC31 (stereo not drawn),i
Cc1ccc(Nc2nc(-c3ccc(F)cc3)cs2)cc1Cl,i
SMILES,ST2 inh
O=C(O)c1cccc(C(=O)N2C[C@@H]3C[C@H](C2)c2ccc(NC(=O)c4ccc(F)cc4)c(=O)n2C3)c1,i
COc1ccc2cc(-c3[nH]ncc3CN(C)Cc3ccon3)ccc2c1,i
Cc1[nH]cnc1-c1nccn1CC1CCS(=O)(=O)C1 (stereo not drawn),i
COc1cc(C(=O)Nc2c(C(=O)Nc3cccc(F)c3)oc3ccccc23)cc(OC)c1OC,i
CSc1nc(N)nc(SCC(=O)Nc2ccccc2[N+](=O)[O-])c1C#N,i
Cc1cc(=O)[nH]c2c1c(-c1ccccc1)nn2-c1ccccc1,i
CC(=O)NC(=Nc1nc(C)c2cc(C)ccc2n1)NC(C)=O,i
CCc1ccc(S(=O)(=O)N2CCSC2c2ccccc2OC)cc1 (stereo not drawn),i
Nc1ccc2[nH]c3ccccc3c2c1,66%*
CCc1nnc(NC(=O)CSc2nc(-c3cccs3)cc(C(F)(F)F)c2C#N)s1,i
CC1=NN(c2ccc(Cl)c(Cl)c2)C(=O)/C1=C/c1ccc(C)c([N+](=O)[O-])c1,i
COc1cccc(-c2nc3cc(N=Cc4cccc(OC)c4O)ccc3o2)c1,i
CC(=O)NCCC(=O)NCc1cccnc1N1CCCCCCC1,i
CCOc1ccc(NC(=O)c2ccccc2F)cc1,i
Cc1ccc(-c2cc(C(=O)O)c3cc4c(C(=O)O)cc(-c5ccc(C)o5)nc4cc3n2)o1,91%*
CCOC(=O)C1(CC2CCCCO2)CCN(C(=O)C#Cc2ccccc2)CC1 (stereo not drawn),i
CCOC(=O)N1CCN(C(=O)c2ccc(N3CCC(NCCc4cccs4)CC3)cc2)CC1,i
Cc1ccc(NC2=CC(=NS(=O)(=O)c3ccc(F)cc3)c3ccccc3C2=O)cc1,69%*
O=C(c1ccc([N+](=O)[O-])cc1)N1CCN(c2ccccc2F)CC1,i
O=C1c2ccccc2C(=O)[C@H]2C3c4ccccc4C(c4ccccc43)[C@@H]12,32%*
COc1cccc2c1OCC(C1CC(=O)Nc3cc4[nH]ncc4cc31)=C2 (stereo not drawn),i
CC(C)NC(=O)c1ccc2c(Cl)c3c(nc2c1)CCCC3,i
CCC(O)CC1CCC(C(C)C(=O)OC(CC)CC2CCC(C(C)C(=O)O)O2)O1 (stereo not drawn),i
Cc1ccccc1/C=C1\Sc2ccccc2N(CC(=O)NC(C)c2ccccc2)C1=O (stereo not drawn),32%*
O=S(=O)(NCCOc1ccccc1)NCc1ccccc1,i
SMILES,ST2 inh
CN1C[C@@H](NS(=O)(=O)c2ccccc2)C[C@H]1c1nc(-c2ccccc2)no1,i
Cc1cc(-c2ccccc2)c(C#N)c(N)n1,i
CC(C)(C)C1CCc2onc(C(=O)NCc3ccc(Cl)cc3)c2C1 (stereo not drawn),i
COc1ccc(Nc2cc(C)nc(Nc3ccc(NC(=O)CC4CCCC4)cc3)n2)cc1,30%*
Cn1cc(CC(=O)NCC2CCCO2)c2ccccc21 (stereo not drawn),i
CCOc1ccc(C2C(C#N)=C(N)Oc3n[nH]c(C)c32)cc1 (stereo not drawn),i
N=Nc1[nH]c(N)c2ccccc12,46%*
O=C1c2ccccc2C(=O)C1c1cccc2c1CCCC2,i
